“And” between values parts separate entries of the source, which are not always exact repeats. Identical values can stand only once. Inconclusive results are not listed. Entries that show only a call come without a potency. Unmarked numbers belong to inactive results. The source made the active and inactive calls. The call rests on the fitted dose curve; in most records, active means well fitted curve in the direction sought with a large enough effect in the repeat runs; inconclusive means weak or mixed curves; inactive means no such curve, though single readings can be large; an effect the other way counts as inactive or inconclusive.
Columns and labels:
[1] = qHTS assay to identify small molecule antagonists of the retinoic acid receptor (RAR) signaling pathway (AID 1159552; further: nearly all actives have a fitted effect of over 50% in size; further: potency means the concentration at half of the fitted maximal effect)
Summary of the method: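 Luminescence from a RARE luciferase reporter in C3RL4 cells served as read-out. Cells received compounds together with 1 uM final retinol and incubated 6 hr at 37 C before detection reagent was added for 30 min at room temperature.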

[2] = qHTS assay to identify small molecule agonists of the retinoic acid receptor (RAR) signaling pathway (AID 1159553); further: potency means the concentration at half of the fitted maximal effect
Summary of the method: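 Activation of retinol signaling was monitored via a RARE luciferase reporter in C3RL4 cells. After 6 hr compound treatment at 37 C, detection reagent was added for 30 min at room temperature before luminescence reading.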

[3] = qHTS assay to identify small molecule antagonists of the retinoid acid receptor (RAR) signaling pathway - cell viability counter screen (AID 1159551); further: nearly all actives have a fitted effect of over 35% in size
Summary of the method: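 Seed C3RL4 cells; next day add compound, then retinol to 1 uM final; incubate 6 h at 37 C; add CellTiter-Glo; read luminescence after 30 min at RT.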

[4] = qHTS assay to identify small molecule antagonists of the estrogen related receptor (ERR) signaling pathway from Tox21 library - cell viability counter screen (AID 1224834); further: nearly all actives have a fitted effect of over 30% in size; further: potency means the concentration at half of the fitted maximal effect
Summary of the method: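 CellTiter-Fluor fluorescence measured; ERR cells; 17.5 h compound incubation at 37 C; 30 min reagent step.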

[5] = qHTS assay to identify small molecule antagonists of the estrogen related receptor (ERR) signaling pathway - cell viability counter screen (AID 1224818);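 further: series mostly up to about 46 µM; viability measured after 17.5 h of compound exposure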
Summary of the method: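 In the same ERR cell assay, compound-treated wells (17.5 h, 37 C) were multiplexed with a fluorogenic viability reagent, CellTiter-Fluor, read after 30 min to flag cytotoxic substances.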

[6] = qHTS assay to identify small molecule antagonists of the estrogen related receptor signaling pathway with the pleiotropic PPARgamma coactivator (PGC) cell viability counter screen (AID 1224822; further: series mostly up to about 46 µM)
Summary of the method: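 Compounds in DMSO, with positive and negative controls, were applied to PGC/ERR cells (2,000/well) and left 17.5 h at 37 C before CellTiter-Fluor detection.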

O=C(Nc1ccccc1)c1ccccc1O
Potency [1]: inactive
Potency [2]: 8.63 µM (active)

CN1CCN(C(c2ccccc2)c2ccccc2)CC1
Potency [3]: inactive
Potency [4]: inactive

O=C(CS)Nc1ccccc1
Potency [3]: inactive
Potency [4]: inactive

CCCCNc1ccc(C(=O)OCCOCCOCCOCCOCCOCCOCCOCCOCCOC)cc1
Potency [3]: inactive
Potency [4]: inactive

COC(=O)c1ccc(I)cc1S(=O)(=O)NC(=O)Nc1nc(C)nc(OC)n1
Potency [3]: inactive
Potency [4]: inactive

CC(=O)c1cccc([N+](=O)[O-])c1
Potency [3]: inactive
Potency [4]: inactive

C[C@H]1C[C@H]2[C@@H]3CCC4=CC(=O)C=C[C@]4(C)[C@@]3(Cl)[C@@H](O)C[C@]2(C)[C@@]1(O)C(=O)CO
Potency [3]: inactive
Potency [4]: inactive

CCc1cc(C2=C(C(=O)O)N(c3ccccc3C(F)(F)F)S(=O)(=O)c3ccccc32)cc2c1OCO2
Potency [3]: inactive
Potency [4]: 7.61 µM (active)

NCc1ccccc1Sc1ccccc1CO
Potency [1]: inactive
Potency [2]: inactive
Potency [4]: inactive

CN(C)CCOC(c1ccccc1)c1ccc(Br)cc1 (configuration not stated)
Potency [3]: inactive
Potency [4]: inactive

O=C1CCC(=O)O1
Potency [1]: inactive
Potency [2]: inactive
Potency [4]: inactive

CC(C)(COC(=O)c1ccccc1)COC(=O)c1ccccc1
Potency [3]: inactive
Potency [4]: inactive

C[N+]1(CC2COC(c3ccccc3)(C3CCCCC3)O2)CCCCC1 (configuration not stated)
Potency [3]: inactive
Potency [4]: inactive

CC(C)OC(=O)C(C)N(C(=O)c1ccccc1)c1ccc(F)c(Cl)c1 (configuration not stated)
Potency [1]: inactive
Potency [2]: inactive

CC(C)(CO)[N+](=O)[O-]
Potency [3]: inactive
Potency [4]: inactive

NCCCN1CCOCC1
Potency [3]: inactive
Potency [4]: inactive

CO[C@@H]1[C@H](OC(=O)/C=C/C=C/C=C/C=C/C(=O)O)CC[C@]2(CO2)[C@H]1[C@@]1(C)O[C@@H]1CC=C(C)C
Potency [3]: inactive
Potency [4]: inactive

OC[C@H]1O[C@@H](OCCc2ccc(O)cc2)[C@H](O)[C@@H](O)[C@@H]1O
Potency [3]: inactive
Potency [4]: inactive

CCCCC(=O)OCC(=O)[C@H]1[C@H](C)C[C@H]2[C@@H]3C[C@H](F)C4=CC(=O)C=C[C@]4(C)[C@@]3(F)[C@@H](O)C[C@@]21C
Potency [3]: inactive
Potency [4]: inactive

CC1=CC=C(C(C)C)CC1
Potency [3]: inactive
Potency [4]: inactive

CC1=CC[C@H](C(C)C)C=C1
Potency [3]: inactive
Potency [4]: inactive

C1CCCNCCC1
Potency [3]: inactive
Potency [4]: inactive

C=CC(=O)OCCOCCOCCOCCOC(=O)C=C
Potency [1]: 48.8 µM (active) and 42.9 µM (active)
Potency [2]: 19.4 µM (active) and 17.1 µM (active)
Potency [4]: 30.8 µM (active) and 24.1 µM (active)

N=c1ccn2c(n1)O[C@H]1[C@H](O)[C@@H](CO)O[C@H]12
Potency [3]: inactive
Potency [4]: inactive

C[N+](C)(C)CCOC(=O)CCC(=O)OCC[N+](C)(C)C
Potency [1]: inactive
Potency [2]: inactive
outcome [5]: inactive
outcome [6]: inactive
Potency [4]: inactive

C[C@@H](c1ncncc1F)C(O)(Cn1cncn1)c1ccc(F)cc1F (some centres not stated)
Potency [1]: inactive
Potency [2]: inactive
Potency [4]: inactive

CCCCC1=NC2(CCCC2)C(=O)N1Cc1ccc(-c2ccccc2-c2nn[nH]n2)cc1
Potency [1]: inactive

Cc1cc(C(=O)O)ccc1[N+](=O)[O-]
Potency [1]: inactive
Potency [2]: inactive
Potency [4]: inactive

O=C(O)CNCC(=O)O
viability change, negative = cytotoxic [4]: 2.9% [at 8.39 µM]

NS(=O)(=O)c1ccc(N2CCCCS2(=O)=O)cc1
Potency [1]: inactive
Potency [4]: inactive

Cc1cccc(C)c1NC(=O)CN(CC(=O)O)CC(=O)O
Potency [4]: inactive

OCCNCc1ccccc1
Potency [1]: inactive
Potency [4]: inactive

CCCCCCOC(=O)NC(=N)c1ccc(NCc2nc3cc(C(=O)N(CCC(=O)OCC)c4ccccn4)ccc3n2C)cc1
Potency [1]: inactive
Potency [4]: 29.8 µM (active)

CC1=CCCC(C)(C)C12CCC(C)O2 (configuration not stated)
Potency [4]: inactive

CC(=O)OC[C@H]1O[C@@H](n2ncc(=O)[nH]c2=O)[C@H](OC(C)=O)[C@@H]1OC(C)=O
Potency [1]: inactive
Potency [2]: inactive
Potency [4]: inactive

COc1cc2nc(N3CCN(C(=O)C4COc5ccccc5O4)CC3)nc(N)c2cc1OC (configuration not stated)
Potency [1]: inactive
Potency [2]: inactive
Potency [4]: 29.8 µM (active)

CC(=O)[O][Al]
Potency [2]: inactive
Potency [4]: inactive

COc1cccc(N(C)C(=S)Oc2ccc3c(c2)CCCC3)n1
Potency [1]: inactive
Potency [4]: inactive

CCCCCCCCCc1ccc(OCCOCCO)cc1
Potency [4]: 10.2 µM (active)

Cc1ccc(C(=O)Oc2ccc(C(O)CNC(C)(C)C)cc2OC(=O)c2ccc(C)cc2)cc1 (configuration not stated)
Potency [4]: inactive

CCN(CC)CCNc1ccc(CNC=O)c2sc3ccc(OC)cc3c(=O)c12
Potency [4]: 7.7 µM (active)

C=CC(=O)OCCOc1ccccc1
Potency [1]: 48.5 µM (active)
Potency [2]: inactive
Potency [4]: inactive

O=S(=O)(Oc1ccc(Cl)cc1)c1ccccc1
Potency [1]: inactive
Potency [4]: inactive

C=CC(=O)OCCOCCOC(=O)C=C
Potency [1]: 48.8 µM (active)
Potency [4]: 38.7 µM (active)

CC(C)CC(=O)C1C(=O)c2ccccc2C1=O
Potency [2]: inactive
Potency [4]: 38.6 µM (active)

CCN(CC)CCOC(=O)C(c1ccccc1)C1CCCCC1 (configuration not stated)
Potency [2]: inactive
Potency [4]: 29.8 µM (active)

O=C(O)c1ccco1
Potency [4]: inactive

Nc1c(CC(=O)O)cccc1C(=O)c1ccc(Br)cc1
Potency [4]: inactive

CN(Cc1ccc(C(C)(C)C)cc1)Cc1cccc2ccccc12
Potency [1]: inactive
Potency [4]: inactive

CC(C)Cc1ccc(C(C)C(=O)OCc2ccccn2)cc1 (configuration not stated)
Potency [4]: inactive

C=C1C(=C/C=C2\CCC[C@]3(C)[C@@H]([C@H](C)/C=C/[C@@H](O)C4CC4)CC[C@@H]23)C[C@@H](O)C[C@@H]1O
Potency [1]: inactive
Potency [4]: 29.8 µM (active)

COc1cc2nc(Cl)nc(N)c2cc1OC
Potency [1]: inactive
Potency [4]: inactive

C[N+]1(C)CCC(OC(=O)C(O)(c2ccccc2)C2CCCC2)C1 (configuration not stated)
Potency [2]: inactive
Potency [4]: inactive

From PubChem BioAssay (Tox21)
